Source: PubChem BioAssay AID1159580 (chemical genetic matrix, 2015)
Where “and” joins values, the source holds several entries; their conditions need not be identical. Equal entries are not always repeated. The campaign covered roughly 5,500 compounds. About 2,000 (36%) were called active. Another 18% or so got no clear call; they are omitted. No stated cut-off is given here; in the data, active means normalized growth mostly below about 0.91 (no sharp cut-off); inconclusive means no clear call, values can overlap the other calls; inactive means mostly above about 0.92. Some of the results follow.

Assay: chemical genetic growth profiling, strain panel (AID 1159580);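 further: tested at 20 µM; growth read once vehicle control cultures reached saturation at 30 °C; 1 = growth at the plate median or of vehicle wells; lower values mean less growth of the strain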
Conditions: S. cerevisiae deletion strains, growth OD

Measured: normalized growth

CC1(C)C2CC(=O)O[C@@]3(C)C4=CC(=O)O[C@@H](c5ccoc5)[C@]4(C)CCC3[C@@]2(C)C=C[C@H]1O (stereo partly drawn)
inactive: locus YAL013W, strain DEP1, active compounds read low 0.997 | locus YAL021C, strain ccr4, active compounds read low 0.993 | locus YAL026C, strain drs2, active compounds read low 0.98 | locus YAL030W, strain snc1, active compounds read low 0.978 | locus YBL061C, strain skt5, active compounds read low 0.986 | locus YBR009C, strain hhf1, active compounds read low 0.991 | locus YBR021W, strain FUR4, active compounds read low 1.01 | locus YBR023C, strain chs3, active compounds read low 0.97 | locus YBR171W, strain sec66, active compounds read low 0.966 | locus YBR229C, strain ROT2, active compounds read low 1.01 | locus YBR231C, strain swc5, active compounds read low 0.985 | locus YBR279W, strain paf1, active compounds read low 0.985 | locus YCL011C, strain gbp2, active compounds read low 0.967 | locus YCL016C, strain dcc1, active compounds read low 1.01 | locus YCL029C, strain bik1, active compounds read low 0.989 | locus YCL061C, strain MRC1, active compounds read low 0.999 | locus YCL069W, strain vba3, active compounds read low 0.971 | locus YCR088W, strain abp1, active compounds read low 0.974 | locus YDL005C, strain med2, active compounds read low 0.975 | locus YDL035C, strain GPR1, active compounds read low 1.03 | locus YDL040C, strain nat1, active compounds read low 0.974 | locus YDL074C, strain BRE1, active compounds read low 1.01 | locus YDL101C, strain DUN1, active compounds read low 0.999 | locus YDL134C, strain PPH21, active compounds read low 1.01 | locus YDL185W, strain tfp1, active compounds read low 0.999 | locus YDL192W, strain arf1, active compounds read low 0.988 | locus YDR001C, strain nth1, active compounds read low 0.99 | locus YDR069C, strain doa4, active compounds read low 0.98 | locus YDR101C, strain arx1, active compounds read low 1 | locus YDR137W, strain rgp1, active compounds read low 1.01 | locus YDR159W, strain sac3, active compounds read low 0.953 | locus YDR162C, strain NBP2, active compounds read low 0.998 | locus YDR195W, strain ref2 0.961 | locus YDR297W, strain sur2, active compounds read low 0.983 | locus YDR318W, strain mcm21, active compounds read low 0.989 | locus YDR334W, strain swr1, active compounds read low 0.981 | locus YDR335W, strain msn5, active compounds read low 0.979 | locus YDR388W, active compounds read low 0.99 | locus YDR392W, strain spt3, active compounds read low 0.984 | locus YDR502C, strain sam2, active compounds read low 0.998 | locus YEL003W, strain gim4, active compounds read low 0.978 | locus YEL037C, strain rad23, active compounds read low 0.984 | locus YEL061C, strain CIN8 (second series), active compounds read low 0.972 | locus YER015W, strain faa2, active compounds read low 0.975 | locus YER016W, strain bim1, active compounds read low 0.988 | locus YER110C, active compounds read low 0.983 | locus YER111C, strain swi4, active compounds read low 0.975 | locus YER155C, strain BEM2 (second series), active compounds read low 1 | locus YER155C, strain BEM2, active compounds read low 1.01 | locus YER167W, strain BCK2, active compounds read low 1.02 | locus YFR010W, strain ubp6, active compounds read low 0.971 | locus YGL078C, strain dbp3, active compounds read low 0.982 | locus YGL086W, strain mad1, active compounds read low 0.988 | locus YGL167C, strain pmr1, active compounds read low 0.989 | locus YGL173C, strain kem1, active compounds read low 0.98 | locus YGL227W, strain vid30, active compounds read low 0.98 | locus YGL240W, strain doc1, active compounds read low 0.968 | locus YGL248W, strain PDE1, active compounds read low 1 | locus YGL253W, strain hxk2, active compounds read low 0.948 | locus YGR078C, strain PAC10, active compounds read low 1 | locus YGR135W, strain pre9, active compounds read low 0.969 | locus YGR252W, strain gcn5, active compounds read low 0.97 | locus YHR013C, strain ard1, active compounds read low 0.973 | locus YHR027C, strain rpn1, active compounds read low 0.983 | locus YHR030C, strain SLT2, active compounds read low 1.01 and 0.99 | locus YHR079C, strain IRE1 (second series), active compounds read low 0.988 | locus YHR079C, strain IRE1, active compounds read low 0.987 | locus YHR094C, strain hxt1, active compounds read low 0.987 | locus YHR129C, strain ARP1, active compounds read low 1.01 | locus YHR142W, strain chs7, active compounds read low 0.964 | locus YHR200W, strain rpn10, active compounds read low 0.989 | locus YIL066C, strain RNR3, active compounds read low 1.02 | locus YIL073C, strain SPO22, active compounds read low 0.988 | locus YIL125W, strain kgd1, active compounds read low 0.991 | locus YIR030C, strain dcg1, active compounds read low 0.975 | locus YJL092W, strain hpr5, active compounds read low 0.971 | locus YJL095W, strain BCK1 (second series), active compounds read low 0.982 | locus YJL095W, strain BCK1, active compounds read low 0.986 and 0.978 | locus YJL115W, strain asf1, active compounds read low 0.987 | locus YJL129C, strain trk1, active compounds read low 0.956 | locus YJL134W, strain LCB3, active compounds read low 1.01 | locus YJL154C, strain vps35, active compounds read low 0.99 | locus YJL164C, strain tpk1, active compounds read low 1.01 | locus YJL166W, strain qcr8, active compounds read low 0.98 | locus YJL168C, strain set2, active compounds read low 0.98 | locus YJL187C, strain SWE1 (second series), active compounds read low 0.997 | locus YJL187C, strain SWE1, active compounds read low 0.983 | locus YJR043C, strain POL32, active compounds read low 1.03 | locus YJR066W, strain TOR1, active compounds read low 0.946 | locus YKL009W, strain mrt4, active compounds read low 0.985 | locus YKL068W, active compounds read low 1 | locus YKL085W, strain MDH1 (second series), active compounds read low 0.993 | locus YKL085W, strain MDH1, active compounds read low 0.993 | locus YKL160W, strain elf1, active compounds read low 1.02 | locus YKR001C, strain vps1, active compounds read low 0.997 | locus YKR026C, strain gcn3, active compounds read low 0.977 | locus YKR091W, strain srl3, active compounds read low 0.983 | locus YLL001W, strain dnm1, active compounds read low 1 | locus YLL026W, active compounds read low 0.971 | locus YLL041C, strain sdh2, active compounds read low 0.976 | locus YLR027C, strain aat2, active compounds read low 0.968 | locus YLR039C, strain RIC1, active compounds read low 0.952 | locus YLR058C, strain SHM2, active compounds read low 1.01 | locus YLR102C, strain apc9, active compounds read low 0.982 | locus YLR113W, strain HOG1, active compounds read low 0.969 | locus YLR221C, strain rsa3, active compounds read low 0.975 | locus YLR258W, strain gsy2, active compounds read low 0.98 | locus YLR262C, strain YPT6 (second series), active compounds read low 1.01 | locus YLR268W, strain sec22, active compounds read low 1.01 | locus YLR320W, strain mms22, active compounds read low 0.993 | locus YLR330W, strain CHS5, active compounds read low 1.01 | locus YLR342W, strain FKS1, active compounds read low 0.977 | locus YLR357W, strain rsc2, active compounds read low 1 | locus YLR370C, strain arc18, active compounds read low 0.958 | locus YLR371W, strain rom2, active compounds read low 0.992 | locus YLR384C, strain iki3, active compounds read low 0.986 | locus YLR418C, strain cdc73, active compounds read low 0.955 | locus YML016C, strain PPZ1, active compounds read low 1.01 | locus YML032C, strain rad52, active compounds read low 1 | locus YML120C, strain ndi1, active compounds read low 0.959 | locus YML124C, strain tub3, active compounds read low 0.983 | locus YMR058W, strain fet3, active compounds read low 0.986 | locus YMR078C, strain ctf18, active compounds read low 0.985 | locus YMR125W, strain sto1, active compounds read low 0.993 | locus YMR129W, active compounds read low 0.992 | locus YMR205C, strain PFK2, active compounds read low 1.04 | locus YMR223W, strain ubp8, active compounds read low 0.971 | locus YMR231W, strain pep5, active compounds read low 0.948 | locus YMR263W, strain SAP30, active compounds read low 1.02 | locus YMR307W, strain GAS1, active compounds read low 0.922 | locus YNL067W, strain RPL9B, active compounds read low 0.999 | locus YNL071W, strain lat1, active compounds read low 0.987 | locus YNL153C, strain GIM3, active compounds read low 1 | locus YNL183C, strain NPR1, active compounds read low 0.962 | locus YNL209W, strain ssb2, active compounds read low 1.01 | locus YNL233W, strain BNI4, active compounds read low 0.992 | locus YNL248C, strain rpa49, active compounds read low 0.98 | locus YNL250W, strain rad50, active compounds read low 0.984 | locus YNL271C, strain bni1, active compounds read low 0.995 | locus YNL298W, strain CLA4, active compounds read low 1 | locus YNL307C, strain MCK1, active compounds read low 0.991 | locus YNL322C, strain KRE1 (second series), active compounds read low 0.962 | locus YNR049C, strain mso1, active compounds read low 0.981 | locus YNR052C, strain pop2, active compounds read low 0.983 | locus YOL006C, strain TOP1, active compounds read low 1.03 | locus YOL012C, strain htz1 0.912 | locus YOL147C, strain pex11, active compounds read low 0.989 | locus YOR001W, strain rrp6, active compounds read low 0.95 | locus YOR061W, strain CKA2, active compounds read low 1.01 | locus YOR069W, strain VPS5, active compounds read low 1 | locus YOR070C, strain gyp1, active compounds read low 0.984 | locus YOR080W, strain dia2, active compounds read low 0.963 | locus YOR083W, strain WHI5, active compounds read low 1.02 | locus YOR106W, strain vam3, active compounds read low 0.989 | locus YOR136W, strain idh2, active compounds read low 0.998 | locus YOR144C, strain elg1, active compounds read low 0.993 | locus YOR184W, strain ser1, active compounds read low 1.02 | locus YOR231W, strain MKK1, active compounds read low 0.998 | locus YOR265W, strain rbl2, active compounds read low 0.966 | locus YOR270C, strain vph1, active compounds read low 0.951 | locus YOR290C, strain snf2, active compounds read low 0.974 | locus YOR316C, strain cot1, active compounds read low 0.981 | locus YPL051W, strain arl3, active compounds read low 0.987 | locus YPL078C, strain atp4, active compounds read low 1.01 | locus YPL106C, strain sse1, active compounds read low 1.02 | locus YPL240C, strain hsp82, active compounds read low 0.967 | locus YPL241C, strain CIN2, active compounds read low 1.01 | locus YPL256C, strain CLN2, active compounds read low 0.967 | locus YPR119W, strain clb2, active compounds read low 0.981 | locus YPR141C, strain kar3, active compounds read low 0.987 | locus YPR163C, strain tif3, active compounds read low 0.994 | locus YPR167C, strain met16, active compounds read low 0.983 | strain wtn01, active compounds read low 1.02
